Assays:
Assay in all cases: DAPPL (digital affinity profiling via proximity ligation, sequencing); 10 mM Tris-HCl pH 7.5, 50 mM NaCl, 1 mM DTT, 4% glycerol, room temperature, 30 min; GST-TFs on glutathione beads, 16-mer random dsDNA library, 0.1% formaldehyde crosslink after washing; high values mean tight binding
[1] = biological target: T1, FLI1 (Homo sapiens, UniProt Q01543 1-452); conditions: protein: recombinant; tags: N-terminal GST; dsDNA, one strand shown
T1 sequence: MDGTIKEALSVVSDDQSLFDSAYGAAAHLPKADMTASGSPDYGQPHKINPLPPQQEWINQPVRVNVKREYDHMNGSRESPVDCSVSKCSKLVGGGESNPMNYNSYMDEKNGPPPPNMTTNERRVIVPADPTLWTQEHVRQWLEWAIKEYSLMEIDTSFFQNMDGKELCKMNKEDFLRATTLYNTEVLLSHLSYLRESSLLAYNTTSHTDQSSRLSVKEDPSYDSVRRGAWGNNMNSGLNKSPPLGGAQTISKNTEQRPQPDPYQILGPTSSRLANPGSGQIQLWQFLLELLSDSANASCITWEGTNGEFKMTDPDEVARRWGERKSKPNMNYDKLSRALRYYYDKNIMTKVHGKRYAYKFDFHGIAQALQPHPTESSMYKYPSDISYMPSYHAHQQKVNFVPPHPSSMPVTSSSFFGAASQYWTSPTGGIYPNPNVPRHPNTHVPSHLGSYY
Method in brief: (§1)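 In yeast, human transcription factors were expressed with a GST fusion, then pulled down on glutathione beads and given DNA barcodes. Pooled with a tag-only sample, they were exposed to 200 nmole of a 16-mer random double-stranded DNA library (Tris/NaCl/DTT/glycerol buffer, room temperature, 30 min), washed, crosslinked with 0.1% formaldehyde, proximity-ligated using BsaI/T4 ligase for 1 h at 37 °C, PCR-amplified and read on an Illumina NextSeq500. Each hexamer's frequency of reads for a factor, divided by the matching frequency for the tag-only sample, gives the binding signal.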

[2] = biological target: T2, ELK1 (Homo sapiens, UniProt P19419 1-428); conditions: protein: recombinant; tags: N-terminal GST; dsDNA, one strand shown
T2 sequence: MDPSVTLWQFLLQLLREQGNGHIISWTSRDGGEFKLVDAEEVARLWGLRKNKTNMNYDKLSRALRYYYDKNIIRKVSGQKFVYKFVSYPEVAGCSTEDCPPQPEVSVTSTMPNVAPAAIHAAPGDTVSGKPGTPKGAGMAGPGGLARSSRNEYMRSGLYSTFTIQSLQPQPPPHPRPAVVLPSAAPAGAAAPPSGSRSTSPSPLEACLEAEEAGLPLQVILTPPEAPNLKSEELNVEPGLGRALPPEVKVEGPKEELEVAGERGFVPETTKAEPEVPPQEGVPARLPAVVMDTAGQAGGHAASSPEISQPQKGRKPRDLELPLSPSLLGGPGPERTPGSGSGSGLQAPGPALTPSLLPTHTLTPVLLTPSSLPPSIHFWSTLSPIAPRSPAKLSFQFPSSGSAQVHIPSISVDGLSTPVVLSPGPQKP
Method in brief: as §1

[3] = biological target: T3, GABPA (Homo sapiens, UniProt Q06546 1-454); conditions: protein: recombinant; tags: N-terminal GST; dsDNA, one strand shown
T3 sequence: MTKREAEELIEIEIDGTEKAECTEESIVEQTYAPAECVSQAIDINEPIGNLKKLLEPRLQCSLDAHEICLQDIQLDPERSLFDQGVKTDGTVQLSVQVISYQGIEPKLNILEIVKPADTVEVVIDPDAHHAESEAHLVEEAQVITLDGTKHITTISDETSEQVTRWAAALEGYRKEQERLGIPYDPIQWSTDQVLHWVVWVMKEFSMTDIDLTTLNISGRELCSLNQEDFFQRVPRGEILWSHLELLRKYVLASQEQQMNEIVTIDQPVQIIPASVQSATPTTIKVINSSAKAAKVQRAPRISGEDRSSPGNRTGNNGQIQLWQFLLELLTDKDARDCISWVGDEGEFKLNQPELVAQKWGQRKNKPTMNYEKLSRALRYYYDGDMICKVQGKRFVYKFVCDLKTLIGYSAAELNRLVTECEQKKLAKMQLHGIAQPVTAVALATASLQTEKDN
Method in brief: as §1

[4] = biological target: T4, ERG (Homo sapiens, UniProt P11308 1-479); conditions: protein: recombinant; tags: N-terminal GST; dsDNA, one strand shown
T4 sequence: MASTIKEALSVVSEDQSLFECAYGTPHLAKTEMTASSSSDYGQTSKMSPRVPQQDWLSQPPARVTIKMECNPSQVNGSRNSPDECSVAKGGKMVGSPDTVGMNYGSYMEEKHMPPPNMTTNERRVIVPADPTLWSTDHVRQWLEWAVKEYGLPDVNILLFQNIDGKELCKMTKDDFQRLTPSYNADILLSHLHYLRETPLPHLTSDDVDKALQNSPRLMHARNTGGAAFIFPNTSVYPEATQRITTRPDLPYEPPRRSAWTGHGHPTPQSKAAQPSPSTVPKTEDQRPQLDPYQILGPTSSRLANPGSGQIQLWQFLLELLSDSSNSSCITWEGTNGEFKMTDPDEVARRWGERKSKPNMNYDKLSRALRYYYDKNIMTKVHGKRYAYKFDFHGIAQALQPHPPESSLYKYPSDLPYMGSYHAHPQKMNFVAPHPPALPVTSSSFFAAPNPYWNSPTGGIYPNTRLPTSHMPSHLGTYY
Method in brief: as §1

[5] = biological target: ELF1 (Homo sapiens, UniProt P32519 1-619); conditions: protein: recombinant; tags: N-terminal GST; dsDNA, one strand shown
ELF1, sequence (P32519 whole entry): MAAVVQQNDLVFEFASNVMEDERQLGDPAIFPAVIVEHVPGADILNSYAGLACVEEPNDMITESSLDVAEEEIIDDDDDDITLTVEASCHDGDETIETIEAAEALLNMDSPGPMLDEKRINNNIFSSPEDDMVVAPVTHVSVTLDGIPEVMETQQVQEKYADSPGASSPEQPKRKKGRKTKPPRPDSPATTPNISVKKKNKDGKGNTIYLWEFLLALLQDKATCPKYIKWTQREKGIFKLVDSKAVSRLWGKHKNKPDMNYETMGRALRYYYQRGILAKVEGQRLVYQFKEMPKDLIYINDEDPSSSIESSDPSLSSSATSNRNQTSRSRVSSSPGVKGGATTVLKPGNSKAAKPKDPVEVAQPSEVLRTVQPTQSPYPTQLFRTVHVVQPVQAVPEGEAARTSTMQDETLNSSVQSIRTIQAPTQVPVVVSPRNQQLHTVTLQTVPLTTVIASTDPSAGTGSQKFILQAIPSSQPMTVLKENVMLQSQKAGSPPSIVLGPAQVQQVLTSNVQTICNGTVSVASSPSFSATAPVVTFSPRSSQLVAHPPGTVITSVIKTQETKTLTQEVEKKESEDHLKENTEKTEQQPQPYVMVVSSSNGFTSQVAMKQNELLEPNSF
Method in brief: as §1

[6] = biological target: T5, EHF (Homo sapiens, UniProt Q9NZC4 1-300); conditions: protein: recombinant; tags: N-terminal GST; dsDNA, one strand shown
T5 sequence: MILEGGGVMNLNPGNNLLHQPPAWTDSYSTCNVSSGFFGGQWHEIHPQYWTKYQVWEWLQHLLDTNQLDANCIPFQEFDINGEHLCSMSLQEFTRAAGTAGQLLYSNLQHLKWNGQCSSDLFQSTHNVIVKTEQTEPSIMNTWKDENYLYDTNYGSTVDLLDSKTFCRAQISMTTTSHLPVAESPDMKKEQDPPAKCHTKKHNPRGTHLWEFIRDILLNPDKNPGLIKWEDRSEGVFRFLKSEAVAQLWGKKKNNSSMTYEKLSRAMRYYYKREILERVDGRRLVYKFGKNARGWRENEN
Method in brief: as §1

[7] = biological target: SPI1 (Homo sapiens, UniProt P17947 1-270); conditions: protein: recombinant; tags: N-terminal GST; dsDNA, one strand shown
Method in brief: as §1

[8] = biological target: SPIB (Homo sapiens, UniProt Q01892 1-262); conditions: protein: recombinant; tags: N-terminal GST; dsDNA, one strand shown
SPIB, sequence (Q01892 whole entry): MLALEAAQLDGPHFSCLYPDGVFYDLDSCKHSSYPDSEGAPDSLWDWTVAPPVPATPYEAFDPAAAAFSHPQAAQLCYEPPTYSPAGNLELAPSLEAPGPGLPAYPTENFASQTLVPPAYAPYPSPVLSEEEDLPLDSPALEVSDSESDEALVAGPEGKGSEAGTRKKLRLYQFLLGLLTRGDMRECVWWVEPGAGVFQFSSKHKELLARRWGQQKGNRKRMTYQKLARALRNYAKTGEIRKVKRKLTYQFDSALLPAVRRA
Method in brief: as §1

[9] = biological target: T6, ELK3 (Homo sapiens, UniProt P41970 1-407); conditions: protein: recombinant; tags: N-terminal GST; dsDNA, one strand shown
T6 sequence: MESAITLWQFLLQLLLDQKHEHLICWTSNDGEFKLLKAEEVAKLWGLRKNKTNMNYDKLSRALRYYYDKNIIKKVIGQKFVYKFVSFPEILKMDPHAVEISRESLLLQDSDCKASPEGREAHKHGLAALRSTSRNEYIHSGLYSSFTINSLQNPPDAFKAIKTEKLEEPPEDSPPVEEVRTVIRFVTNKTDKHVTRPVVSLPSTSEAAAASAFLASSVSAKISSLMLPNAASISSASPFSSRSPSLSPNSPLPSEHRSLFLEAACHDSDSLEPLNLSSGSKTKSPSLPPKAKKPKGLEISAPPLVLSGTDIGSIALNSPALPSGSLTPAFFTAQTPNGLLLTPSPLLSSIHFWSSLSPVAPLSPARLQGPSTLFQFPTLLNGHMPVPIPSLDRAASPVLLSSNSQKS
Method in brief: as §1

[10] = biological target: T7, FEV (Homo sapiens, UniProt Q99581 1-238); conditions: protein: recombinant; tags: N-terminal GST; dsDNA, one strand shown
T7 sequence: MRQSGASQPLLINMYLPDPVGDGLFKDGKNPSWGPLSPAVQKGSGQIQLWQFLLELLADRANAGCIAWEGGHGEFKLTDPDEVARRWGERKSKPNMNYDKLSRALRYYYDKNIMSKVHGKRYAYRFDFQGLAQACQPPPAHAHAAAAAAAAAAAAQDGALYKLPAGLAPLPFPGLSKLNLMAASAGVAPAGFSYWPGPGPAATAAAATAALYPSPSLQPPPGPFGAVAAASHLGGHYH
Method in brief: as §1

[11] = biological target: ETV5 (Homo sapiens, UniProt P41161 1-510); conditions: protein: recombinant; tags: N-terminal GST; dsDNA, one strand shown
ETV5, sequence (P41161 whole entry): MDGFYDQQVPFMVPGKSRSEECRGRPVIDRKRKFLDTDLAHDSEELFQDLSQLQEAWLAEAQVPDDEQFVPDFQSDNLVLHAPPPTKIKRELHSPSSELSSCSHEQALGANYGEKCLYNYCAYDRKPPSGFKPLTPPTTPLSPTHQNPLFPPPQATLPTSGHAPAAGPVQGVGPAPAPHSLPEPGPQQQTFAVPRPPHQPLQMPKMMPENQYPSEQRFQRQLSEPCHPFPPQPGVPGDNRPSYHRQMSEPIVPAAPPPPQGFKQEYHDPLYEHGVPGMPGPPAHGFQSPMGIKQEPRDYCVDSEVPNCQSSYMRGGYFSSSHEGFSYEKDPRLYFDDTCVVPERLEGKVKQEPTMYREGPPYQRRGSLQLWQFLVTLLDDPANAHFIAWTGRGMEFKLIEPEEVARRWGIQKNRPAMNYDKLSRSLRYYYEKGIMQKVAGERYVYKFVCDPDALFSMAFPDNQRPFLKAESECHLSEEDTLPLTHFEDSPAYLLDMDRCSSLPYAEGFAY
Method in brief: as §1

[12] = biological target: HSF1 (Homo sapiens, UniProt Q00613 1-529); conditions: protein: recombinant; tags: N-terminal GST; chain copies: 3; dsDNA, one strand shown
HSF1, sequence (Q00613 whole entry): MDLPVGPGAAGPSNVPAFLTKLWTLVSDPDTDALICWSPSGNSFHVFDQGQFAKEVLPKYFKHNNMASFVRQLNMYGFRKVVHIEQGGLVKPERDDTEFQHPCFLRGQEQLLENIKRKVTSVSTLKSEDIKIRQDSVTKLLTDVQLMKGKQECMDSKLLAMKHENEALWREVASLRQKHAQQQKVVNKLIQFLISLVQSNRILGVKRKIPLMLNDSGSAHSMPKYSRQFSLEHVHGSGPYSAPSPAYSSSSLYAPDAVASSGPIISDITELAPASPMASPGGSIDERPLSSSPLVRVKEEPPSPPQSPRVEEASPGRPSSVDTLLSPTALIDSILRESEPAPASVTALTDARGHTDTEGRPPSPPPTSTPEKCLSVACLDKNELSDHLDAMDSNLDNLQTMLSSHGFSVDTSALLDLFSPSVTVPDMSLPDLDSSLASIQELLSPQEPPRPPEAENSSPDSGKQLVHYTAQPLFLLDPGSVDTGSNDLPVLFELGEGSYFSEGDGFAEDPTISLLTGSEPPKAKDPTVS
Method in brief: as §1

[13] = biological target: T8, SPIC (Homo sapiens, UniProt Q8N5J4 1-248); conditions: protein: recombinant; tags: N-terminal GST; dsDNA, one strand shown
T8 sequence: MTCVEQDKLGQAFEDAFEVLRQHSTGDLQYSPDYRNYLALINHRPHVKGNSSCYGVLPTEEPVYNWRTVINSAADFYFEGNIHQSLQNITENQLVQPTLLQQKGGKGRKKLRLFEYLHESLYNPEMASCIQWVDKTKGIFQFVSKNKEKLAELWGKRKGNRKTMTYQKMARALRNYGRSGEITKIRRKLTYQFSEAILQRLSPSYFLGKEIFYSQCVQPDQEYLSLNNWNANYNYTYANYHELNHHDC
Method in brief: as §1

[14] = biological target: ELF4 (Homo sapiens, UniProt Q99607 1-663); conditions: protein: recombinant; tags: N-terminal GST; dsDNA, one strand shown
ELF4, sequence (Q99607 whole entry): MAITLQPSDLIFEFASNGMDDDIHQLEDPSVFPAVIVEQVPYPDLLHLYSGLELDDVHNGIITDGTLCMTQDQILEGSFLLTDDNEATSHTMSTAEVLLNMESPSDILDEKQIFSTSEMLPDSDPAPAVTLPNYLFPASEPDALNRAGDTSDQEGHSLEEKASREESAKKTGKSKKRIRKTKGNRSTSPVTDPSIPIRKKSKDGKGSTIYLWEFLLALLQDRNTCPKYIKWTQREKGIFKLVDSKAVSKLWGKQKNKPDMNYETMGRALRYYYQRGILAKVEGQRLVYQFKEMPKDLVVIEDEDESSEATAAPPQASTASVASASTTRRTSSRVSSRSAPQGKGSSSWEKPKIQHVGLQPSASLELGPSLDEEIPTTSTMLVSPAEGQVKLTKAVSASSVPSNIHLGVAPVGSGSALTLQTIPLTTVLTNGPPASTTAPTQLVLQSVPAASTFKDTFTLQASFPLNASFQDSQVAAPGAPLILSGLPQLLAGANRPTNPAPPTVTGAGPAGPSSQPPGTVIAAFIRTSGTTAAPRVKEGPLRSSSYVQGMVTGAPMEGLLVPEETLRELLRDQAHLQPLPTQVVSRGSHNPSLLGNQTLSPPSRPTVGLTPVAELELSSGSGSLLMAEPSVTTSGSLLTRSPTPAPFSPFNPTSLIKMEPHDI
Method in brief: as §1

[15] = biological target: T9, ELK4 (Homo sapiens, UniProt P28324-2 1-405); conditions: protein: recombinant; tags: N-terminal GST; dsDNA, one strand shown
T9 sequence: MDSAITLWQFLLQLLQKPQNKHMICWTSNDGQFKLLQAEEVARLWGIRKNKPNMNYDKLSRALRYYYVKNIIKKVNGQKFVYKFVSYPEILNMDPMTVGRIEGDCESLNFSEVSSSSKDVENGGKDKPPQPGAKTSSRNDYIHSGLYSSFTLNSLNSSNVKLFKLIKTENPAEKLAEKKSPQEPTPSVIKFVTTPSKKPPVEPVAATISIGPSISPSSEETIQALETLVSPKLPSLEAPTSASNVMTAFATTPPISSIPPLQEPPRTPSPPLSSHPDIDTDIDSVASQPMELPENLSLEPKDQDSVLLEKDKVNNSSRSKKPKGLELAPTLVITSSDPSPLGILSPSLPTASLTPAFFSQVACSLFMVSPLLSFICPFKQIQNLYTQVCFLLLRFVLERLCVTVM
Method in brief: as §1

[16] = biological target: T10, ETV2 (Homo sapiens, UniProt O00321 1-342); conditions: protein: recombinant; tags: N-terminal GST; dsDNA, one strand shown
T10 sequence: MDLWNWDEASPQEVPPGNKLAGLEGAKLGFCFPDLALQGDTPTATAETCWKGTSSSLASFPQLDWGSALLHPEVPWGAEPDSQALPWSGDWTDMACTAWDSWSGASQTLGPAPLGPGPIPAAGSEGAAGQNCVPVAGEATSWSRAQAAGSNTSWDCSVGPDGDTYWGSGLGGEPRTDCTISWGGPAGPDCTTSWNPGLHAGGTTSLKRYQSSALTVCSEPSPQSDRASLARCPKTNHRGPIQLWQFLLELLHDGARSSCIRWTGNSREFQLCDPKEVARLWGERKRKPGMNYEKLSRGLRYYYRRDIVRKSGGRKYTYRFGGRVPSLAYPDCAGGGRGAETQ
Method in brief: as §1

[17] = biological target: T11, ELF3 (Homo sapiens, UniProt P78545 1-371); conditions: protein: recombinant; tags: N-terminal GST; dsDNA, one strand shown
T11 sequence: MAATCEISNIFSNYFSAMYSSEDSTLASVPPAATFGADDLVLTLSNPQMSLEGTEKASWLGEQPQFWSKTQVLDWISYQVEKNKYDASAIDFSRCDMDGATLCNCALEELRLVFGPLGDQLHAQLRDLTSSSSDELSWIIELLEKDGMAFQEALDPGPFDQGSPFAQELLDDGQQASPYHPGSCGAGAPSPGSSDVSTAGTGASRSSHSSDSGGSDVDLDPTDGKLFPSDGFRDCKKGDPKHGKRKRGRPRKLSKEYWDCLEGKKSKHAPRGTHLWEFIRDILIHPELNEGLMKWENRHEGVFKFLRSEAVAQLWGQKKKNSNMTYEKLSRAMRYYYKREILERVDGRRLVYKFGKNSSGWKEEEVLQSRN
Method in brief: as §1

[18] = biological target: CRX (Homo sapiens, UniProt O43186 1-299); conditions: protein: recombinant; tags: N-terminal GST; dsDNA, one strand shown
CRX, sequence (O43186 whole entry): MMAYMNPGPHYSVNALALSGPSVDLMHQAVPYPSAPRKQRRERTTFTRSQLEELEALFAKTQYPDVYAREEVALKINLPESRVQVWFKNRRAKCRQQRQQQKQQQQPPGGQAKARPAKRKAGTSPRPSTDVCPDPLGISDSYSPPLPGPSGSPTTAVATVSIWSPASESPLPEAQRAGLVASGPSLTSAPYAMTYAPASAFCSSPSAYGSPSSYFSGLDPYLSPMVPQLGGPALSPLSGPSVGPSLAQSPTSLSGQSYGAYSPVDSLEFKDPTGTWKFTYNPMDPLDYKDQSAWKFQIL
Method in brief: as §1

[19] = biological target: ETV1 (Homo sapiens, UniProt P50549 1-477); conditions: protein: recombinant; tags: N-terminal GST; dsDNA, one strand shown
ETV1, sequence (P50549 whole entry): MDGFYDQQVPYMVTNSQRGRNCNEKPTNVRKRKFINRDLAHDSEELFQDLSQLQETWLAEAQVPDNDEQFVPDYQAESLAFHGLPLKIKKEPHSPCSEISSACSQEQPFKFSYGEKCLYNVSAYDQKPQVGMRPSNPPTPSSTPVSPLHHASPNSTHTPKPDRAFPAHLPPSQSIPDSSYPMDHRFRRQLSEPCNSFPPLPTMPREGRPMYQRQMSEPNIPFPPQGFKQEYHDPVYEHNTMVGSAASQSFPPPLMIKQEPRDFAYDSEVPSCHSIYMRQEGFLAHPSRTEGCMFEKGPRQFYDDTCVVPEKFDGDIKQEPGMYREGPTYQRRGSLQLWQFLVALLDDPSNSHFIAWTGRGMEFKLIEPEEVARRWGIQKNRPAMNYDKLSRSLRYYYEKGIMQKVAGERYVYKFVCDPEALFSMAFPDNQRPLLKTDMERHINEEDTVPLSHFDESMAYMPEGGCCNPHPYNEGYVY
Method in brief: as §1

Q: How did the binding signal [1] turn out when CTGGCT was run?
A: 1.33 fold enrichment (6-mer frequency, TF over GST control)

Q: What about the binding signal [2] of the same sequence?
A: 1.31 fold enrichment (6-mer frequency, TF over GST control)

Q: And the binding signal [3]?
A: 1.37 fold enrichment (6-mer frequency, TF over GST control)

Q: What about the binding signal [4] of the same sequence?
A: 1.3 fold enrichment (6-mer frequency, TF over GST control)

Q: What about the binding signal [5] of the same sequence?
A: 1.25 fold enrichment (6-mer frequency, TF over GST control)

Q: What about the binding signal [6] of the same sequence?
A: 1.26 fold enrichment (6-mer frequency, TF over GST control)

Q: What about the binding signal [7] of the same sequence?
A: 1.18 fold enrichment (6-mer frequency, TF over GST control)

Q: What about the binding signal [8] of the same sequence?
A: 1.22 fold enrichment (6-mer frequency, TF over GST control)

Q: What about the binding signal [9] of the same sequence?
A: 1.12 fold enrichment (6-mer frequency, TF over GST control)

Q: What about the binding signal [10] of the same sequence?
A: 1.16 fold enrichment (6-mer frequency, TF over GST control)

Q: And the binding signal [11]?
A: 1.13 fold enrichment (6-mer frequency, TF over GST control)

Q: What about the binding signal [12] of the same sequence?
A: 1.27 fold enrichment (6-mer frequency, TF over GST control)

Q: What about the binding signal [13] of the same sequence?
A: 1.13 fold enrichment (6-mer frequency, TF over GST control)

Q: And the binding signal [14]?
A: 1.18 fold enrichment (6-mer frequency, TF over GST control)

Q: What about the binding signal [15] of the same sequence?
A: 1.42 fold enrichment (6-mer frequency, TF over GST control)

Q: What about the binding signal [16] of the same sequence?
A: 1.5 fold enrichment (6-mer frequency, TF over GST control)

Q: What about the binding signal [17] of the same sequence?
A: 1.19 fold enrichment (6-mer frequency, TF over GST control)

Q: And the binding signal [18]?
A: 1.21 fold enrichment (6-mer frequency, TF over GST control)

Q: What about the binding signal [19] of the same sequence?
A: 1.1 fold enrichment (6-mer frequency, TF over GST control)
